Assay results reported in PubChem BioAssay (EPA / NIEHS).
Active and inactive are the calls of the source. Rule for the calls: active = hit-call score of the fitted dose curve at least 0.9, where 1 is the maximum; inactive = score below 0.9.

Test: BSK_4H_Eotaxin3: BioMAP Diversity Plus: 4H Assay for Eotaxin 3 Biomarker Activity (AID 2283000)
Details: primary human endothelial cells (HUVEC); actives raise or lower the signal
Experimental: BSK_4H is a cell-based, multiplexed-readout assay that uses umbilical vein endothelium, a human vascular primary cell, with measurements taken at 24 hours after chemical dosing in a 96-well plate.BSK_4H_Eotaxin3 is an assay component measured in the BSK_4H assay. It measures Eotaxin-3 antibody related to regulation of gene expression using ELISA technology.Data from the assay component BSK_4H_Eotaxin3 was analyzed into 1 assay endpoint. This assay endpoint, BSK_4H_Eotaxin3, was analyzed with bidirectional fitting relative to DMSO as the negative control and baseline of activity. Using a type of binding reporter, gain or loss-of-signal activity can be used to understand changes in the signaling as they relate to the gene CCL26. Furthermore, this assay endpoint can be referred to as a primary readout, because this assay has produced multiple assay endpoints where this one serves a signaling function. To generalize the intended target to other relatable targets, this assay endpoint is annotated to the cytokine intended target family, where the subfamily is chemotactic factor.
The levels of cell surface (or secreted, indicated by the prefix "s") biomarker endpoints were measured by ELISA. Overt cytotoxicity to cells in confluent adherent cultures (all systems other than the BT system) was assessed by measuring total protein levels using sulforhodamine B (SRB) staining in parallel cultures at the time of biomarker measurements, indicated as SRB endpoints. For proliferation assays for adherent cell types, individual cell types are cultured at sub-confluence and relative cell numbers quantified by SRB staining at time points optimized for each system (48 h: 3C and CASM3C systems; 72 h: BT and HDF3CGF systems; 96 h: SAg system). SRB was performed by staining cells with 0.1% SRB after fixation with 10% TCA and reading wells at 560 nm.Viability and proliferation of PBMC (T cells) was quantified by Alamar Blue reduction for the SAg and BT systems. For PBMC viability (referred to as PBMC Cytotoxicity within the assay endpoint names), cells were plated (75,000/well in a 96-well plate) and then chemical samples added for 1 h before addition of activators, SEB and TSST-1 (20 ng/mL final concentration each). Cells were incubated for 90 h. Then, Alamar Blue (20 uL/well) (Invitrogen, Cat DAL1100) was added for 6 h, and the plates were read with a fluorescence microplate reader at 546/580 nm (excitation/emission). For PBMC proliferation, cells were plated and activated as above but incubated for only 16 h prior to addition of Alamar Blue. Plates were read after 6 h.

outcome, inactive:
NC(=O)NO
COC(=O)c1c(Cl)c(Cl)c(C(=O)OC)c(Cl)c1Cl
O=C(O)CCN(C1(C(=O)NO)CCCC1)S(=O)(=O)c1ccc(Oc2ccc(F)cc2)cc1
Cn1cnc([N+](=O)[O-])c1Sc1ncnc2nc[nH]c12
CCCCC(CC)COC(=O)CCCCCCCCC(=O)OCC(CC)CCCC (stereo not given)
CCOCCOCCOCCO
CCOC(=O)c1ccc(C2CCC(NC[C@H](O)COc3ccc(O)c(NS(C)(=O)=O)c3)CC2)cc1 (stereo not given in full)
CCNc1ccccc1
COC(=O)c1ccccc1O
CNCc1ccc(NC(=O)c2c[nH]c3c2C(=O)CCC3)cc1
CC(C)=CCC/C(C)=C/CO
C=CC(=C)CCC=C(C)C
CC1=CC(=O)CC(C)(C)C1
COCCOCCOCCOC
Cc1c(-c2cccnc2)c2ccccc2n1CCCCC(=O)O
COC(=O)CC(=O)OC
CCN(C(=O)c1cc(C)cc(OC[C@H](C)Nc2ccncc2)c1)C(C)C
CC(C)=CCC/C(C)=C\CO
CN(C)c1ccc(N=NS(=O)(=O)O)cc1
CCOC(=O)CC(CC(=O)OCC)(OC(C)=O)C(=O)OCC
O=C(O)c1cc(N=Nc2ccc(S(=O)(=O)Nc3ccccn3)cc2)ccc1O
O=C(NS(=O)(=O)/C=C/c1ccccc1)c1ccc(F)cc1Cl
Cn1c(=O)c2c(ncn2C)n(C)c1=O
CC(=O)OC[C@H]1O[C@@](COC(C)=O)(O[C@H]2O[C@H](COC(C)=O)[C@@H](OC(C)=O)[C@H](OC(C)=O)[C@H]2OC(C)=O)[C@@H](OC(C)=O)[C@@H]1OC(C)=O
CCn1nc(Cc2ccccc2)cc1C1CCN(C[C@H]2C[C@H](N(C)[C@@H](C(=O)O)C(C)C)C[C@@H]2c2cccc(F)c2)CC1
CC1(C)C(=O)N(Br)C(=O)N1Br
Cc1ccc(O)cc1
CCOCCO
Cc1ccc(C)c(O)c1
CC(O)CN(CCN(CC(C)O)CC(C)O)CC(C)O (stereo not given)
O=C(O)CC(O)C(=O)O (stereo not given)

AC50, active:
COc1ccc2sc(C(=O)Nc3nnn[nH]3)c(OC(C)C)c2c1 23.3 µM
O=C(O)c1cccc(N(Cc2cccnc2)c2ccc(OC(F)F)c(OC(F)F)c2)c1 12.9 µM
Oc1ccc2c(c1)-c1ccccc1C2 23.3 µM
O=C(CCCCCCCCc1cccnc1)N1CCC(C=C(c2ccccc2)c2ccccc2)CC1 9.64 µM
CCCCCCCCCCCCc1ccccc1 26.6 µM
Cc1ccc(N)cc1O 20 µM
COc1cccc(-c2ccc(/C=C\CN3CCCCCC3)cc2Cl)c1 28 µM
CNS(=O)(=O)c1cc(C(=O)N2CCC(CCN3C4CCC3CC(n3c(C)nc5ccccc53)C4)(c3cccc(F)c3)CC2)c(Cl)cc1F (stereo not given) 30.9 µM
Nc1ccc(Nc2ccccc2)cc1 3.97 µM
